In PubChem BioAssay AID602393 (Broad Institute, 2012):
The campaign covered roughly 350,000 compounds. About 7,000 (2%) were called active. The list comes from a sample in which actives are over-represented; it also holds similar structures and randomly drawn compounds. Values without a mark were called inactive. Rule as the data show it: active = activation above about 40%; inconclusive = no clear call, values can overlap the other calls; inactive = below that.

Assay: raisers of Bmi1 knock-in reporter signal – mouse ES cells, Bmi1 luciferase knock-in, single point, esBAF inhibitor project, primary screen (AID 602393);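 also: 0% = median of the plate's neutral control wells and 100% = double that signal; a rise in the Bmi1 reporter signal indicates esBAF inhibition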
Conditions: 24 h, at 12.5 µM, hits give high values, 100% = twice the neutral-well signal

Row | SMILES | reporter increase
1 | O=C(CSc1nc2ccccc2c(=O)n1-c1ccccc1F)N1CCOCC1 | -4.38%
2 | NS(=O)(=O)c1ccc(N=Nc2c(O)[nH]c3ccc(Br)cc23)cc1 | -6.6%
3 | Cc1ccc(NC(=O)Cn2nnc(C(=O)NCc3ccco3)c2N)c(C)c1 | 3.66%
4 | CO[C@H]1CN(C)C(=O)c2cc(NS(C)(=O)=O)ccc2OC[C@@H](C)N(C)C[C@@H]1C | 0.827%
5 | C[C@@H]1CN([C@H](C)CO)C(=O)CCCn2nncc2CO[C@@H]1CN(C)Cc1ccc2c(c1)OCCN2C | -3.86%
6 | Cc1ccc(S(=O)(=O)N[C@H]2CC[C@H](CC(=O)NCc3ccccc3F)O[C@@H]2CO)cc1 | -2.95%
7 | O=C(C[C@H]1C=C[C@@H](NS(=O)(=O)c2ccc(F)cc2)[C@@H](CO)O1)NC1CCC1 | -2.06%
8 | Cc1ccc(S(=O)(=O)Nc2ccc3c(c2)C(=O)N([C@@H](C)CO)C[C@@H](C)[C@H](CN(C)Cc2ccncc2)O3)cc1 | 2.63%
9 | O=C1N=C(N2CCOCC2)CS1 | 0.767%
10 | Cc1ccc(S(=O)(=O)Nc2ccc3c(c2)C(=O)N([C@H](C)CO)C[C@H](C)[C@@H](CN(C)S(=O)(=O)c2cn(C)cn2)OCCCC[C@H](C)O3)cc1 | -6.8%
11 | C[C@@H]1CN([C@@H](C)CO)S(=O)(=O)c2ccc(C#CC3CCCC3)cc2O[C@H]1CN(C)S(C)(=O)=O | 20.1%
12 | COc1ccccc1Nc1ncnc2c1oc1ccccc12 | 75.2% (active)
13 | C[C@H](NC(=O)c1ccccc1)C(=O)OCC(=O)c1c[nH]c2ccccc12 | 4.74%
14 | Cc1noc(C)c1NC(=O)N(C)C[C@@H]1Oc2ccc(NS(C)(=O)=O)cc2C(=O)N([C@H](C)CO)C[C@@H]1C | -2.07%
15 | COc1ccc(-c2ccc3c(c2)[C@@H]2[C@@H](CCN2S(=O)(=O)c2ccccc2F)[C@H](CO)N3)cc1 | -0.198%
16 | CC(C)=C1SC(N2CCN(c3cccc(C)c3)CC2)=NC1=O | -1.1%
17 | CC(=O)Nc1cccc(-c2cc(NC(C)=O)c3ncc(-c4ccccc4)n3c2)c1 | -27.3%
18 | COC(=O)c1ccc(CNC(=O)c2ccc3oc(C(C)C)nc3c2)cc1 | 49% (active)
19 | Cc1cccc(NC(=O)/C=C/c2ccc3c(c2)OCO3)n1 | 9.44%
20 | Cc1cccc(NC(=O)COc2ccccc2C)n1 | 44.4% (active)
21 | CC(C)C(C)NC(=O)COc1ncnc2ccccc12 (stereo not drawn) | -6.72%
22 | COCC1CCN(C(=O)CCc2nnc(C3(c4ccc(Cl)cc4)CCC3)o2)C1 (stereo not drawn) | 52% (active)
23 | COCCNC(=O)COc1ccccc1C | 0.533%
24 | Cc1ccccc1C(=O)NC(=S)NC1CC1 | 19.1%
25 | C[C@H](CO)N1C[C@H](C)[C@@H](CN(C)CC2CC2)OCCCC[C@H](C)Oc2ccc(NC(=O)Nc3ccccc3)cc2C1=O | 2.38%
26 | O=C(C[C@H]1CC[C@@H]2[C@H](COC[C@@H](O)CN2Cc2cc(F)cc(F)c2)O1)NC1CCC1 | 2.1%
27 | CCNC(=O)[C@H]1[C@H](CO)[C@H]2Cn3c(ccc(/C=C/c4ccccc4)c3=O)[C@@H]1N2C(=O)C1CCC1 | 0.423%

Row | SMILES | reporter increase
28 | COc1ccc(S(=O)(=O)N2CC[C@@H]3[C@@H](CO)Nc4ccc(C#Cc5cccnc5)cc4[C@@H]32)cc1 | 7.74%
29 | O=C(NCCc1ccc(Cl)cc1)c1cccc(N2CCCC2=O)c1 | 54.9% (active)
30 | CCCCc1nc2cc(C(=O)NCCc3cnn(C)c3)ccc2o1 | 31.5%
31 | CCS(=O)(=O)c1ccc(-c2cccc(NC(=O)c3ccc(Br)o3)c2)nn1 | -4.52%
32 | Oc1ccc(-n2nnnc2SCc2c(F)cccc2Cl)cc1 | -6.31%
33 | C[C@H]1CCCCO[C@H](CN(C)C(=O)Nc2ccc3c(c2)OCO3)[C@@H](C)CN([C@@H](C)CO)C(=O)c2cc(NC(=O)Nc3ccccc3)ccc2O1 | 10.9%
34 | CCC(=O)Nc1ccc2c(c1)OC[C@H](C)N(Cc1ccccc1OC)C[C@@H](C)[C@@H](OC)CN(C)C2=O | 4.11%
35 | CS(=O)(=O)Nc1ccc2c(c1)[C@@H]1C[C@H](CC(=O)NCc3ccccn3)O[C@@H](CO)[C@@H]1O2 | 0.762%
36 | CCCNC(=O)N1C[C@H](O)COC[C@H]2O[C@@H](CC(=O)NCc3ccncn3)CC[C@@H]21 | -2.02%
37 | C/C=C/c1cnc2c(c1)C(=O)N([C@H](C)CO)C[C@@H](C)[C@H](CN(C)Cc1cccc(C(=O)O)c1)O2 | -4.01%
38 | COC(=O)N(C)C[C@H]1OCc2ccccc2-c2ccccc2C(=O)N([C@@H](C)CO)C[C@H]1C | 5.99%
39 | C[C@H](CO)N1C[C@H](C)[C@@H](CN(C)Cc2ccc(C(=O)O)cc2)Oc2ccc(NS(=O)(=O)c3cn(C)cn3)cc2CC1=O | -1.15%
40 | Cc1ccc(NC(=O)C(=O)NCc2ccco2)c(C)c1 | 47.2% (active)
41 | C/C=C/c1cnc2c(c1)C(=O)N([C@@H](C)CO)C[C@H](C)[C@H](CN(C)C(=O)CN1CCOCC1)O2 | 1.11%
42 | CN(Cc1ccccc1)C(=O)CSc1nc2ccccc2[nH]1 | 36%
43 | COc1ccc(Cl)cc1NC(=O)CN(C)CC(=O)Nc1ccc2c(c1)OCO2 | 0.413%
44 | FC(F)(F)Oc1ccc(NC(=S)NCc2ccccc2)cc1 | -1.5%
45 | CNS(=O)(=O)c1ccc(NC(=O)Nc2ccc3c(c2)OCO3)cc1 | 52.5% (active)
46 | COc1cccc(-c2ccc3n(c2=O)C[C@H]2[C@H](CO)[C@@H](C(=O)NC4CCCC4)[C@@H]3N2C)c1 | 3.16%
47 | N#Cc1ccc(C2N=C(c3ccccc3)NO2)cc1 (stereo not drawn) | 65.2% (active)
48 | CCN1C(=O)/C(=C2\SC(N3CCCCC3)=NC2=O)c2ccccc21 | 65% (active)
49 | O=C(NCc1ccccc1Cl)C1CCCO1 (stereo not drawn) | -4.1%
50 | Cc1ccc2nc(N3CCN(C(=O)c4ccco4)CC3)sc2c1 | 54.6% (active)
51 | Cc1csc2nc(COC(=O)c3cccc(N(C)C)c3)cc(=O)n12 | 82.1% (active)
52 | CN1CCN(C(=O)C[C@@H]2CC[C@@H]3[C@H](COC[C@@H](O)CN3Cc3cccc(F)c3)O2)CC1 | 0.727%
53 | COC(=O)c1ccc(/C=C/c2c(-c3ccc(OC)cc3)sc3ccccc23)cc1 | 0.121%
